BoNT A protease = BoNT/A light chain protease inhibitors, primary screen, biochemical, flow cytometry, MLPCN library; Botulinum neurotoxin type A light chain protease (Clostridium botulinum A str. ATCC 3502); multiplex microsphere protease substrate cleavage; inhibition, % at 10 µM; 0.17% of 360,000 active; AID 588499, 2011; note: plate controls were buffer without enzyme for full effect and enzyme alone for no effect
Bead autofluor = counter-screen for toxin protease inhibitors: compound fluorescence; fluorescence intensity (no concentration beside the values); 3.1% of 360,000 active; compound autofluorescence counterscreen, microsphere flow cytometry; active compounds read high; in the data active = fluorescence intensity above about 16000; inconclusive = no clear call, values can overlap the other calls
CCHFV vOTU inh = CCHFV vOTU protease inhibitors, primary screen, biochemical, Pep-AMC substrate, fluorescence | Crimean-Congo hemorrhagic fever virus L polyprotein viral ovarian tumor (vOTU) protease … | AID 651958, 2012 | 0.55% of 370,000 active | inhibition, % at 11.5 µM; in the data active = inhibition above about 30%; note: 0% = vehicle wells with enzyme and 100% = no enzyme wells
Anthrax LF inh2 = Bacillus anthracis LF protease inhibitors, primary screen, biochemical, multiplex microsphere, MLPCN library | AID 588501, 2011 | inhibition, % at 10 µM | 0.12% of 360,000 active | multiplex microsphere protease cleavage assay | Lethal factor (Bacillus anthracis), P15917; note: plate controls were buffer without enzyme for full effect and enzyme alone for no effect
Target sequence (P15917 whole entry, looked up): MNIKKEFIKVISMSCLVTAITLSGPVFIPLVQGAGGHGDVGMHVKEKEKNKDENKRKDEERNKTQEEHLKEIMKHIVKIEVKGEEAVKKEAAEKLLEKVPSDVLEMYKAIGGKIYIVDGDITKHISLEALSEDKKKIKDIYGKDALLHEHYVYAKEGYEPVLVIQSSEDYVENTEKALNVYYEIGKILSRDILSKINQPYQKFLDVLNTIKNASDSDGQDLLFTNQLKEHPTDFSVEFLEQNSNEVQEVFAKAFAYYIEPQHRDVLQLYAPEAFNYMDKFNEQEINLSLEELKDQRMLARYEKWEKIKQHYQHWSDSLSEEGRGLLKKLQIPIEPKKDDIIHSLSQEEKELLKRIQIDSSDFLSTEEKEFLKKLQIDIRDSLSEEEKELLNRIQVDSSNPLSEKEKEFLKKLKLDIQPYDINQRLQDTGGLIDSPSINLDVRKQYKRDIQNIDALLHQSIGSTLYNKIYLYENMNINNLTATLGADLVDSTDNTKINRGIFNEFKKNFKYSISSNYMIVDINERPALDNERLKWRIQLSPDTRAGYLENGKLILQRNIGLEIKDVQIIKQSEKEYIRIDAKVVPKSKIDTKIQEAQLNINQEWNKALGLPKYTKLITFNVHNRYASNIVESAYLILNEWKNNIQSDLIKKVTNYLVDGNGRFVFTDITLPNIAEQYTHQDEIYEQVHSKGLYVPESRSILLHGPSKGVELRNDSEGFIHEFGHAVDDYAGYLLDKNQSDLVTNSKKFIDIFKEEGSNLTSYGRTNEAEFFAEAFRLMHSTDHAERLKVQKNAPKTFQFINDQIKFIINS
BoNT-F LC inh = BoNT/F light chain protease inhibitors, primary screen, biochemical, flow cytometry, MLPCN library; Multiplex microsphere protease cleavage assay; Botulinum neurotoxin type F light chain protease (Clostridium botulinum); inhibition, % at 10 µM; 0.22% of 360,000 active; in the data active = inhibition above about 35%, passing the limit was not always enough; inconclusive = no clear call, values can overlap the other calls; note: plate controls were buffer without enzyme for full effect and enzyme alone for no effect
3CLpro inhibitor = SARS-CoV 3CLpro protease inhibitors, primary screen, biochemical, quenched FRET; Replicase polyprotein 1ab (Severe acute respiratory syndrome coronavirus), P0C6X7; recombinant SARS-CoV 3CLpro, quenched FRET peptide cleavage; inhibition, % at 6 µM; 0.14% of 290,000 active; in the data active = inhibition above about 12%
* marks the source's active call; other numbers are inactive results; ? = inconclusive; · = not tested or not shown. Hits are enriched below; roughly 3.9% of the tested compounds scored in any of these assays. Cut-off read from the data, not from the text of the source, unless noted: active = inhibition above about 30%; inconclusive = no clear call, values can overlap the other calls; inactive = below that.

SMILES	BoNT A protease	Bead autofluor	CCHFV vOTU inh	Anthrax LF inh2	BoNT-F LC inh	3CLpro inhibitor
Cc1cccc(N(C)S(=O)(=O)c2ccc3[nH]c(=O)c(=O)[nH]c3c2)c1	?	16965*	1	4	-1	4
Cc1cc(=O)oc2c(CN3CCN(CCO)CC3)c(O)ccc12	-7	4620	-332	-6	-17	-1
Cc1cccc(N2CCN(c3ccc4cc(S(=O)(=O)N5CCCCC5)ccc4n3)CC2)c1C	4	5842	7	3	5	-1
Cc1cc(C)cc(C(=O)Oc2coc(CSc3nnc(NC(=O)C4CC4)s3)cc2=O)c1	38*	2288	-28	-1	5	2
O=C(CSc1ncn(-c2ccccc2)n1)Nc1nc(-c2ccccc2)cs1	?	20833*	3	-10	1	4
O=C(Oc1c(Cl)cc(Cl)c2cccnc12)N1CCCCC1	?	21476*	0	-1	-8	-1
O=C(O)CCS(=O)(=O)Cc1cccc(Cl)c1	-1	23460*	-22	-1	-2	-2
CCSc1nnc(NC(=O)C2(C)Cc3ccccc3C(=O)O2)s1 (stereo not given)	5	17590*	-2	-12	6	-2
Cc1ccc(C(=O)OCC(=O)N2CCOCC2)cc1	-2	3492	5	-12	2	-4
O=C(NC1CCCCC1)C(c1ccc(O)cc1)N(CC1CCCO1)C(=O)C1COc2ccccc2O1 (stereo not given)	0	20282*	6	0	0	1
CN1CCN(S(=O)(=O)c2ccc(C(=O)NC3CCCCC3)cc2)CC1	0	3830	-11	3	9	·
CCOC(=O)/C(=C\c1ccc(OC(F)F)cc1)C1=Nn2c(nnc2-c2ccc(Cl)cc2)SC1	0	2029	·	0	-1	-2
COc1cccc(N2CCN(CC(=O)NCc3ccc(Cl)cc3)CC2)c1	·	·	9	·	·	·
O=C(c1ccccc1C(F)(F)F)N1CCC(Oc2cccnc2)CC1	·	·	-8	·	·	·
COC(=O)C1C(O)=C(C=Nc2ccccc2)C(=O)CC1(C)C (stereo not given)	0	4070	5	-2	-2	2
COc1ccc(Oc2nnnn2-c2ccccc2)cc1	?	22772*	5	-3	-4	0
COCCn1cc(C(=O)N2CCCC(C)C2)c2c3ccccc3n(C)c2c1=O (stereo not given)	0	11638	-42	-2	4	-5
O=C(CNCCc1ccccc1)N1CCc2ccccc2C1	0	4354	-6	-1	-6	0
O=C(Nc1ccccn1)N1CCOCC1	-3	20658*	1	0	-5	4
C=CCNC(=S)Nc1c(N)n(C)c(=O)n(C)c1=O	1	?	-10	-5	-7	-1
Cc1cccc(NC(=O)c2cc(-c3cc(C)ccc3O)n[nH]2)c1	-4	3054	-10	1	6	3
CCOc1ccc(C(=O)C(C)OC(=O)c2cnc(C)cn2)cc1 (stereo not given)	-1	6579	-10	-1	4	·
O=C(OCc1ccc(C(=O)c2ccccc2)cc1)c1cccc(-c2nnc(-c3ccccc3)o2)c1	-2	13281	2	-3	-16	-2
COc1ccc(-c2nnn(CC(=O)NCCc3c[nH]c4ccccc34)n2)cc1OC	-2	21211*	-6	-2	-4	4
Cc1cc(C)c(C(=O)/C=C/c2ccc(C(C)C)cc2)c(=O)[nH]1	5	17863*	3	-1	5	1
SMILES	BoNT A protease	Bead autofluor	CCHFV vOTU inh	Anthrax LF inh2	BoNT-F LC inh	3CLpro inhibitor
CCC(=O)Nc1ccccc1C(=O)NC1CCCCC1	2	21479*	7	0	3	1
COc1cccc(NC(=O)CN(C)C(=O)c2cccnc2Nc2cccc(C(F)(F)F)c2)c1	-1	9032	·	-9	-4	·
O=S(=O)(c1cccc2cccc(Cl)c12)N1CCCC1	0	4251	7	4	-5	-1
CCCCN1CC(=O)N2[C@@H]3c4cc(OC)ccc4OC[C@@H]3[C@H](C(=O)OCC)[C@]2(C)C1=O	0	3474	5	-3	2	·
C=CCn1c(C)c(C=C2C(=O)NC(=O)NC2=O)c2ccccc21	33*	3438	-4	-3	?	-2
Oc1ccccc1NCC(O)Cn1ccc2ccccc21 (stereo not given)	?	22217*	7	0	-3	-5
